Records with an inconclusive call do not appear. Activity calls are given as the source filed them. The limit is not given here; nearly all actives have IC50 up to about 30 µM.
Assay: SU-DIPG-XXV glioma cell viability, MIPE5.0 library, qHTS (AID 1347068);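 as to IC50: cells exposed to compound for 48 hours before viability readout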

Row | SMILES | IC50 | outcome
1 | CCS(=O)(=O)N1CCN(c2ccc(Nc3ncc(C(N)=O)c(NC4CC4)n3)cc2)CC1 | 23.5 µM (active) | –
2 | Cc1ccc(S(=O)(=O)Nc2cc(C(F)(F)F)ccc2C(=O)Nc2nc(-c3ccccc3)cs2)cc1 | 4.68 µM (active) | –
3 | O=C(Cc1cccc(OC(F)(F)F)c1)Nc1ccc(CCCCc2nnc(NC(=O)Cc3ccccn3)s2)nn1 | – | inactive
4 | c1ccc(CNCc2ccc(CN3CCCNCCNCCCNCC3)cc2)nc1 | – | inactive
5 | CCN1C(=O)CNc2ncc(-c3ccc(-c4ncn[nH]4)nc3C)nc21 | 8.33 µM (active) | –
6 | Cc1ccc(NC(=O)[C@H]2CCCN(C(=O)c3c(C)cccc3F)[C@H]2c2ccc(NC3CCCC3)cc2)cc1C(F)(F)F | – | inactive
7 | NC(=O)c1cnc(N[C@@H]2CCCC[C@@H]2N)nc1Nc1cccc(-n2nccn2)c1 | 18.6 µM (active) | –
8 | CN[C@@H](C)C(=O)N[C@H](C(=O)N1CCC[C@H]1C(=O)Nc1snnc1-c1ccccc1)C1CCCCC1 | – | inactive
9 | COCc1c(-c2ccc(NC(=O)Nc3cc(C(F)(F)F)ccc3F)c(F)c2)c2c(N)ncnn2c1CN1CCOCC1 | 7.42 µM (active) | –
10 | COc1ccc(-n2cnc3cc(C(=O)N4CCCCC4)ccc32)cc1 | – | inactive
11 | CCCCOC(=O)NS(=O)(=O)c1sc(CC(C)C)cc1-c1ccc(Cn2ccnc2)cc1 | – | inactive
12 | CC(C)C(N)C(=O)OCC(CO)OCn1cnc2c(=O)[nH]c(N)nc21 (stereo not drawn) | – | inactive
13 | OC(c1ccc(-c2ccc(CN3CCN(Cc4ccncc4)CC3)cc2)c(F)c1)(C(F)(F)F)C(F)(F)F | – | inactive

From PubChem BioAssay
